The text below walks through data of paper PMC7819943, “Rice protein-binding microarrays: a tool to detect cis-acting elements near promoter regions in rice”.

The full ranking holds about 39,000 sequences; the median of “fluorescence intensity (a.u.)” is about 4,300, and the highest 2% start at about 39,000. The list comes from a sample in which the highest values are over-represented; it also holds similar and randomly drawn sequences.

The target in this experiment is T1, OsSMF1 (Oryza sativa, UniProt Q6ZLB0 1-436).
T1 sequence: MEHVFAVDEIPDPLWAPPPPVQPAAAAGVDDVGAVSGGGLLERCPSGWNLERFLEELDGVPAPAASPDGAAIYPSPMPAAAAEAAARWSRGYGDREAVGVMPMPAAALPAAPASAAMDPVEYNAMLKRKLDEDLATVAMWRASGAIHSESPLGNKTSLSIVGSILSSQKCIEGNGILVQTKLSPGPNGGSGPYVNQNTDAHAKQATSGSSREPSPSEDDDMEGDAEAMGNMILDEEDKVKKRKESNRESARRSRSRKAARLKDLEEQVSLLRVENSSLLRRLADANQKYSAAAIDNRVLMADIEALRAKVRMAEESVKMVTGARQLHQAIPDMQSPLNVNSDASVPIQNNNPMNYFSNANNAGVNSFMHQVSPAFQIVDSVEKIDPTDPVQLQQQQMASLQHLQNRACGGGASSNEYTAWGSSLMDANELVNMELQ
In words: protein-binding microarray (RPBM); PBS, 2% BSA, 51.3 ng/ul salmon testes DNA, 50 uM zinc acetate, 200 nM TF, 25 C, 1 h; high values mean tight binding. Conditions: protein: recombinant; tags: N-terminal polyhistidine and DsRed monomer fusion (pET32a); chain copies: 2; label: CyDye5-dUTP incorporated in the synthesized complementary strand; 3' TTTTT single-stranded linker to array surface; dsDNA, one strand shown. Summed up:
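Binding signal is defined as the fluorescence intensity of each feature in arbitrary units, read on an Axon 4000B scanner. Transcription factors with N-terminal polyhistidine and DsRed fusions came from E. coli BL21-CodonPlus and were purified on Ni–NTA. They were incubated at 200 nM for 1 h at 25 °C on a custom Agilent array that had been made double-stranded with Cy5-dUTP, with 50 µM zinc acetate present, and the array was washed.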
For the sequence “GTGAGAGAAGCCGCCTTGGATGATGTCAACCATGGTGGCGCGGAGTCACCTAGTGCAG”, the binding signal is 6930 fluorescence intensity (a.u.).

With “CCGTTAGCCTCCAACGATCCAAACCGCCTCGTCATAAATACGGAGTCACCTAGTGCAG”, the binding signal was 3460 fluorescence intensity (a.u.).

“ATGACGTGACATTGACGTGGCGCTTACGTGGCAATTCGACCGGAGTCACCTAGTGCAG”: the binding signal was 25600 fluorescence intensity (a.u.).

For “ATTCATATATATATATACACACACACTTACTTTGTATATGCGGAGTCACCTAGTGCAG”, the binding signal is 3190 fluorescence intensity (a.u.).

With “CCGCCGCAGCCGCAGCCGGCCAAGCTGGGCGTCGGCGACACGGAGTCACCTAGTGCAG”, the binding signal is 39700 fluorescence intensity (a.u.).

“ATCAACGTATCTAAACCGGATGGAAACACGTATCTAAACACGGAGTCACCTAGTGCAG”: the binding signal is 6180 fluorescence intensity (a.u.).

As for “GTTTGGAATTTTGGATAGAAATTCCGGGCGTGACACATCGCGGAGTCACCTAGTGCAG”, the binding signal is 5880 fluorescence intensity (a.u.).

Take “ATTGAAAAGTTTGGTTCAAATTAAAATTTTAGTAACAAAACGGAGTCACCTAGTGCAG”: the binding signal was 24300 fluorescence intensity (a.u.).

In the case of “AGAGAGAGGGGAGAGGGGTGGAAGGGGAATATGGTAGCTGCGGAGTCACCTAGTGCAG”, the binding signal was 3330 fluorescence intensity (a.u.).

Take “GCAGCATCTGTGATCTCTCAGTGGGACCCACGTGTCATTGCGGAGTCACCTAGTGCAG”: the binding signal was 5010 fluorescence intensity (a.u.).

Take “GAACGGTCAAATAGCCGTTAGTGCCACGTGGCGCCTTCCCCGGAGTCACCTAGTGCAG”: the binding signal was 25100 fluorescence intensity (a.u.).

With “GGCCAGCCGTGTAGGCGGAGGCACCACTCGGCGGCGACGGCGGAGTCACCTAGTGCAG”, the binding signal was 49900 fluorescence intensity (a.u.).

Turning to “TACAAAATCATCCATCAACCGCAAAATCAGATATCGACCGCGGAGTCACCTAGTGCAG”, the binding signal is 3800 fluorescence intensity (a.u.).

Take “GATGGCTATCTGCCCGGGCAAAGTGTACCCTTTTACTGTTCGGAGTCACCTAGTGCAG”: the binding signal was 30800 fluorescence intensity (a.u.).

With “TGCCCACGCCGCGCCGCCGCCTCCTCCTCCTCCTCCTCCTCGGAGTCACCTAGTGCAG”, the binding signal is 46900 fluorescence intensity (a.u.).

Regarding “AGAAGACGATCTCCTGAGACAAATTGCCAAAATTAAAGAACGGAGTCACCTAGTGCAG”, the binding signal was 4830 fluorescence intensity (a.u.).

As for “ACTATTGTTTGGTAGTAAAATTGATAATTAAATGACTATACGGAGTCACCTAGTGCAG”, the binding signal is 40900 fluorescence intensity (a.u.).

With “TTTGATGCTGATTATAGGAAAATGTAAATGTTTCTATATACGGAGTCACCTAGTGCAG”, the binding signal is 39500 fluorescence intensity (a.u.).

Turning to “GAGTTTAATTAATTAATTTCTTAAAATTGATGTCATCACACGGAGTCACCTAGTGCAG”, the binding signal is 3140 fluorescence intensity (a.u.).

Consider “TATATACTCTCTTCGTTTCAAAATGTTTGACGCCGTTAACCGGAGTCACCTAGTGCAG”, for which the binding signal was 3670 fluorescence intensity (a.u.).

Regarding “CAACCATGGCGTCATCCTCTTCCTCCTCCTCCTCCTCCTCCGGAGTCACCTAGTGCAG”, the binding signal is 5800 fluorescence intensity (a.u.).

On to “GCCACCGCTGCATCATCCCGCCTGTCTGCCTGCGCGCGCCCGGAGTCACCTAGTGCAG”, for which the binding signal was 3430 fluorescence intensity (a.u.).

For the sequence “GCGGCTGAATTAATCTCCATCTGGCGAGCATCCACATCCTCGGAGTCACCTAGTGCAG”, the binding signal was 52300 fluorescence intensity (a.u.).

Take “TCCGGAGAGTTGACGCAGCGTCAACCGGGTCCGTCGTTCTCGGAGTCACCTAGTGCAG”: the binding signal was 3800 fluorescence intensity (a.u.).

For the sequence “CGTGACGCGCAGCTCCCTGCAGCCGACCTGGCCACCCACACGGAGTCACCTAGTGCAG”, the binding signal is 3500 fluorescence intensity (a.u.).

“GATTCAAGGTTGAGAGGACCTAAGATGTCCAATGATGTGTCGGAGTCACCTAGTGCAG”: the binding signal is 3470 fluorescence intensity (a.u.).

“AGTATATCCTAAAGCGACACTTTACAGTCTCAAGGACATCCGGAGTCACCTAGTGCAG”: the binding signal is 11200 fluorescence intensity (a.u.).

Take “CTTGTTTCACCTGTCATACACACGTTACGTCTTAGAGTCCCGGAGTCACCTAGTGCAG”: the binding signal was 5140 fluorescence intensity (a.u.).

Turning to “CAACTTTGGAAGAACTAAACACAGCATATGACAGTGCAGTCGGAGTCACCTAGTGCAG”, the binding signal was 4130 fluorescence intensity (a.u.).

Regarding “TGGTAAGGTTGAAAATGGCATCAAAGTGAACAGGCCCTCACGGAGTCACCTAGTGCAG”, the binding signal is 22200 fluorescence intensity (a.u.).

With “TCCTTTGGAACATAAAAGTGACGTAGGCATGCAAATTTGTCGGAGTCACCTAGTGCAG”, the binding signal was 13700 fluorescence intensity (a.u.).

As to “GAATTAGCTTGATTGACAGAAACAAATGGCTACAACTACACGGAGTCACCTAGTGCAG”, the binding signal was 65500 fluorescence intensity (a.u.).

Regarding “AGCAGACTCCACGTCGTCACCAACTTCCTTCCTCCTGGTCCGGAGTCACCTAGTGCAG”, the binding signal is 11300 fluorescence intensity (a.u.).

With “GCTCCCTCGACGACCTCGTCAAGTCCCTCCGCGCCGACCCCGGAGTCACCTAGTGCAG”, the binding signal is 4170 fluorescence intensity (a.u.).

As for “CAAGTGGGGACAGCGCCACGTGCGCGCTCGCTCTTCTCCACGGAGTCACCTAGTGCAG”, the binding signal was 11500 fluorescence intensity (a.u.).

On to “GGTGCCCTAATAAGTACGGTGGTTGAACATTACACAATTCCGGAGTCACCTAGTGCAG”, for which the binding signal was 3770 fluorescence intensity (a.u.).

As to “ATCAGCTAAGGCCAATCGGTGGATTACACACATTGGGTTCCGGAGTCACCTAGTGCAG”, the binding signal was 47600 fluorescence intensity (a.u.).

Take “ACCGGGTTCCACATGTCATACACACATTACGTCTTGGAGTCGGAGTCACCTAGTGCAG”: the binding signal was 4450 fluorescence intensity (a.u.).

Turning to “CCGGTCGGTACTAGTTCGGGGCGTGACACATGGTAGTTATCGGAGTCACCTAGTGCAG”, the binding signal is 4000 fluorescence intensity (a.u.).

In the case of “GCTGGTTTGATTAGATCTTCATCCCACGTGGCATTGACGTCGGAGTCACCTAGTGCAG”, the binding signal is 25100 fluorescence intensity (a.u.).

For the sequence “CCCAGCCCACAAAGGAAGCGAGATCACAATTTCTGGGCCGCGGAGTCACCTAGTGCAG”, the binding signal was 3400 fluorescence intensity (a.u.).

Regarding “CCTCTGGCATCCATTATTGAGTTTATTAATCCTCCATCCTCGGAGTCACCTAGTGCAG”, the binding signal was 26300 fluorescence intensity (a.u.).
